Compound activity deposited in PubChem by Sanford-Burnham Center for Chemical Genomics.
The list is not random: actives were taken first. Their share in the collection is about 28%.
CYP2C9 inh = blockers of cytochrome P450 2C9 activity – biochemical, luminescence, ADME assay, primary screen. inhibition, % at 5 µM. P11712. hit rate 20% among 96,000. CYP2C9 Supersomes, luciferin-H conversion. AID 777, 2007;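 active = blocking of liver enzyme CYP2C9 beyond about 50% at 5 µM, limit read from the data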
CYP2C19 activ = human CYP2C19 activators, primary screen, biochemical, luminescence. 96,000 tested, under 10 active. recombinant CYP2C19, luciferin-H EGE luminescence; stronger effect = higher value; 0 = fully inhibited enzyme, 1 = untreated enzyme. activation factor at 5 µM. Cytochrome P450 2C19 (Homo sapiens), P33261;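 active = activation factor of at least 2 at 5 µM in the primary screen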;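 also: 0 = wells with 2.5 mM tranylcypromine and 1 = vehicle-only wells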
Target sequence (P33261 whole entry, looked up): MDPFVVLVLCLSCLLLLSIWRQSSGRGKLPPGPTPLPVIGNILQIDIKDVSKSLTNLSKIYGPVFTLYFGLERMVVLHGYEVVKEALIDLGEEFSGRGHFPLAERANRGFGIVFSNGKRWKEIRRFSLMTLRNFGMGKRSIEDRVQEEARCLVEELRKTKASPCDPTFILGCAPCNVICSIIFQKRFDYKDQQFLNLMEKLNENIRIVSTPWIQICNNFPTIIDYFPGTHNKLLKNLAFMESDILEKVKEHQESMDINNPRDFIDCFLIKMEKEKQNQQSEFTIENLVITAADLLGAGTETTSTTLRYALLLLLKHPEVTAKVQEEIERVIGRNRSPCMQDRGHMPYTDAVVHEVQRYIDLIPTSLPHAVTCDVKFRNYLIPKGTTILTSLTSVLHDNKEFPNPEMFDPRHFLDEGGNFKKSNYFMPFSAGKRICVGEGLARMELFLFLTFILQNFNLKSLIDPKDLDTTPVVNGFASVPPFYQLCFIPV
CYP2C9 act = human CYP2C9 activators, primary screen, biochemical, luminescence | recombinant CYP2C9, luciferin-H conversion; stronger effect = higher value; factor 1 = untreated enzyme, 0 = blocked | activation factor at 5 µM | Cytochrome P450 2C9 (Homo sapiens), P11712 | AID 1024, 2008 | hit rate 1.4% among 96,000;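 active = activation factor of 2 or more for CYP2C9 at a 5 µM dose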;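 also: 0 = sulfaphenazole-blocked wells and 1 = vehicle-only wells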
CYP2C19 inh = blockers of cytochrome P450 2C19 activity – biochemical, luminescence, ADME assay, primary screen; AID 778, 2007; hit rate 21% among 96,000; CYP2C19 Supersomes, luciferin-H EGE luminescence, 30 min; inhibition, % at 5 µM; P33261;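 active = CYP2C19 inhibition above a set limit at 5 µM in the primary screen, cut at about 50% in these data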;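 also: plate controls were negative control wells for no effect and 2.5 mM tranylcypromine positive control for full effect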
Pyk2 oligo antag = antagonists of Pyk2 self-association, primary screen, Q293 cells, FERM NanoBiT luminescence, HTS; hit rate 0.83% among 99,000; stronger effect = lower value; z-score (the deposit names both 25 µM and 10 µM); Protein-tyrosine kinase 2-beta (Homo sapiens), Q14289; AID 1347419, 2020;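 active = Z-score of -3 or lower, scaled per plate to the spread of control and sample wells; inactive = z-score above -3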;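 also: negative z-score means lost luminescence so less FERM oligomerization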
* hit, by the source's call; . = no result shown.

SMILES	CYP2C9 inh	CYP2C19 activ	CYP2C9 act	CYP2C19 inh	Pyk2 oligo antag
Brc1cccc(-c2nnc3n2CCCCC3)c1	9	0.5	0.9	53*	-0.23
COC(=O)COc1ccc(-c2nn(C)c(=O)c3ccccc23)cc1	44	0.6	0.6	43	2.2
CC(=O)c1cc(F)c(N2CCCCCC2)cc1C	.	.	.	.	0.5
Nc1nc(-c2ccccc2)cc(N2CCCCC2)n1	21	0.5	0.8	51*	-0.08
Cc1ccc(-n2nnnc2SCC(N)=O)c(C)c1	-6	0.9	1.1	8	0.58
CC(=O)Nn1c(-c2ccccc2)cc2ccccc21	36	0.8	0.6	24	-0.89
COc1ccc(C(=O)CN2C(=O)c3ccccc3C2=O)c(OC)c1C	72*	0.2	0.3	83*	-0.59
Nc1ccc(CCc2nc3ccccc3o2)cc1	76*	0	0.2	96*	-0.25
O=S(=O)(NCc1ccco1)N1CCOCC1	6	0.9	0.9	7	0.16
COc1ccc(CCNC(=O)CSc2nn(-c3ccccc3)c(=S)s2)cc1OC	.	.	.	.	-1.1
Cn1nc(CC(=O)Nc2ccc3c(c2)OCCO3)c2ccccc2c1=O	-25	1.1	1.2	-8	0.42
COc1cccc(OCc2nc3ncc(Br)cc3[nH]2)c1	35	0.5	0.6	54*	0.28
Cc1ccc2nc(SCC(=O)Nc3cc(C(F)(F)F)ccc3N3CCOCC3)[nH]c2c1	28	0.6	0.7	37	-3.5*
CCCCC1CC(CSc2ncn[nH]2)OC1=O (stereo not drawn)	22	0.2	0.8	80*	0.19
CCCCNS(=O)(=O)c1ccc(OC)c(Cl)c1Cl	-59	0.5	1.6	52*	-0.68
CCOc1ccccc1NC(=O)Cc1ccccc1OC	-120	0.4	2.2*	58*	-0.78
CC(C)n1nnnc1SCC(=O)Nc1ccccc1N1CCOCC1	38	0.4	0.6	56*	1.5
CCCOc1ccc(/C=N/NC(=O)c2ccc(Cn3cc([N+](=O)[O-])cn3)o2)cc1	-1	0.9	1	5	-0.93
COC(=O)C1=C(C)NC(=O)CC1c1ccc(F)c(Br)c1 (stereo not drawn)	27	0.5	0.7	51*	-0.96
COc1ccc(N=c2oc3c(OC)cccc3cc2C(=O)NCc2ccco2)c(OC)c1	54*	0.7	0.5	30	-0.69
Cc1ccc(S(=O)(=O)NC(=O)Nc2cc(C)ccc2F)cc1	10	0.9	0.9	6	0.59
O=C(c1ccco1)N1CCN(Cc2ccc(Cl)cc2)CC1	8	0.8	0.9	24	0.44
Cc1[nH]n(-c2cccc(Cl)c2)c(=O)c1-c1ccccc1	23	0.9	0.8	5	-0.49
C(=N\c1nccs1)/c1cccnc1	.	.	.	.	0.26
c1ccn2c(SCc3ccc4c(c3)OCO4)nnc2c1	8	0.3	0.9	65*	-0.44
SMILES	CYP2C9 inh	CYP2C19 activ	CYP2C9 act	CYP2C19 inh	Pyk2 oligo antag
O=C(O)C1=C(C(=O)N2CCN(C(=O)c3ccco3)CC2)CCCC1	4	1	1	0	1.1
O=c1c2[nH]c3ccc(F)cc3c2ncn1CCCN1CCOCC1	2	0.9	1	10	0.21
FC(F)(F)c1cccc(Cn2nnnc2-c2cccc(C(F)(F)F)c2)c1	54*	0.1	0.5	92*	-1
Cc1ccc(NC(=O)CC2CS(=O)(=O)CC2CC(=O)Nc2ccc(C)c(C)c2)cc1C (stereo not drawn)	6	0.6	0.9	37	-0.44
CCCOc1ccc(C(=O)Nn2c(C)nc3ccccc3c2=O)cc1	46	1	0.5	3	-0.17
CCOc1ccc(-c2nnc3sc(COc4ccc(Cl)cc4)nn23)cc1	-7	0.8	1.1	18	0.89
O=C(CSc1nc2nc(-c3cccs3)cc(C(F)(F)F)c2c(=O)[nH]1)NCc1ccco1	72*	0.9	0.3	6	-1.1
